In PubChem BioAssay (NCI):
Where “and” joins values, the source holds several entries; their conditions need not be identical. Equal values may be shown once. About 83,000 compounds went through this panel and 20% of them were active in at least one assay; those are over-represented in the sample as a whole.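 In brief: 96-well plates, 48 h treatment, single concentration, percent growth endpoint.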 Calls of active or inactive are those of the source. The calls were made as follows: active = growth percent below 10; inactive = the rest.

System: MDA-MB-468 breast
Experiment: NCI-60 one-dose screen, 48 h (100 = growth as untreated, 0 = no growth, -100 = all killed)
Details: 10 µM unless noted

| SMILES | growth |
| --- | --- |
| O=C1/C(=C/N2N=C(c3ccc(Cl)cc3)CC2c2ccccc2O)SC(=S)N1c1cccc(C(F)(F)F)c1 (configuration not stated) | 62.2% (inactive) |
| COc1cc2c(c(OC)c1OC)CCC(c1cccc(C(=O)Nc3cccc(Cl)c3)c1)O2 (configuration not stated) | 77.4% (inactive) |
| CCOc1nc(-c2ccccc2)cc2c(O)c(C(=O)N/N=C/c3ccc(OC)cc3)[nH]c(=O)c12 | 61.9% (inactive) |
| S=C(Nc1ccc(-c2nc(N3CCOCC3)c3cccn3n2)cc1)Nc1cccnc1 | 34.8% (inactive) |
| CCCCCCCCCCCCC1C/C=C\CCCC(=O)O1 (configuration not stated) | 127% (inactive) |
| O=C(Nc1cccc(Br)c1)Oc1ccc(Cl)c2cccnc12 | -9.1% [100 µM] (active) |
| CCN(CC)CCSCCN(CC)CC | 93.4% (inactive) |
| COc1ccc(C2=NN(C=O)C(c3ccc(Oc4nc5c(c(=O)n(C)c(=O)n5C)n4C)c(OC)c3)C2)cc1 (configuration not stated) | 73.6% (inactive) |
| CC(=O)Oc1cccc(S(=O)(=O)n2cc(C(=O)C(=O)Nc3ccncc3)c3ccccc32)c1 | 7.5% (active) |
| COc1cc(NCCCCCCCNC(C)C)c2nccc(C)c2c1 | 9.01% (active) and 13.7% (inactive) |
| CN1c2ccccc2Sc2cc(/C=N/Nc3ccnc4cc(Cl)ccc34)ccc21 | 52.7% (inactive) |
| COc1cc(/C=C2\SC(N3CCCCC3)=NC2=O)ccc1OCCCCCCOc1ccc(/C=C2\SC(N3CCCCC3)=NC2=O)cc1OC | 7.38% (active) |
| COc1ccc(-c2noc(N)c2-c2cc(OC)c3c(c2)OCO3)cc1 | 25.6% (inactive) |
| CSc1nc2c(c(=O)n1C)C1(C(=O)N(Cc3ccccc3)c3ccccc31)c1c(nc(SC)n(C)c1=O)N2 | 86% (inactive) |
| COC(=O)c1c2c(c(C)[n+]([O-])c1C)C(=O)C(NCCN1CCOCC1)=CC2=O | 28.8% (inactive) |
| C/C(=N\Nc1ccc([N+](=O)[O-])cn1)c1ccc(N)cc1 | 99.7% (inactive) |
| O=C1Nc2c(ccc(Cl)c2Cl)/C1=C/c1ccc([N+](=O)[O-])cc1 | 103% (inactive) |
| Cn1c(=O)c2c(nc(N/N=C/c3ccccc3Cl)n2C)n(C)c1=O | 102% (inactive) |
| C=C(C)[C@@H]1C/C=C(/C=O)CC[C@@H]2O[C@@]2(C)CC/C=C(\C)CC1 | 118% (inactive) |

| SMILES | growth |
| --- | --- |
| CC(c1ccccc1)N1C(=O)C(C2SC(=S)N(C(C)c3ccccc3)C2=O)SC1=S (configuration not stated) | 44.2% (inactive) |
| CCCCN(CCCC)CCc1c(C)cc(C)c(CCN(CCCC)CCCC)c1O | 0.281% (active) |
| COc1ccc(C(=O)/C=C/c2ccc(C)cc2)cc1S(N)(=O)=O | 60.4% (inactive) |
| CN1CCN(c2ccc(NC3=C(Cl)C(=O)c4ncccc4C3=O)cc2C(F)(F)F)CC1 | -79.2% (active) |
| O=C(CCl)N1c2ccccc2Sc2c1ccc1ccccc21 | 26.4% (inactive) |
| O=C(/C=C/c1ccc(C(F)(F)F)cc1)c1ccc(Nc2nc(NCCO)nc(N3CCOCC3)n2)cc1 | 20.4% (inactive) |
| NC1=NC(c2cccc(Br)c2)c2sc3ccc(Cl)cc3c2N1 (configuration not stated) | 87.4% (inactive) |
| COC(=O)C(c1ccccc1)C(CC(=O)c1ccccc1)c1ccccc1 (configuration not stated) | 87.5% (inactive) |
| CC1(C)Cc2c(cn(Cc3ccccc3)c2-c2ccccc2)-c2oncc21 | 88.5% (inactive) |
| C=C(C)[C@@H]1CC[C@]2(C(=O)NCC(=O)OC)CC[C@]3(C)[C@H](CC[C@@H]4[C@@]5(C)Cc6c([nH]c7ccccc67)C(C)(C)[C@@H]5CC[C@]43C)[C@@H]12 | 55.1% (inactive) |
| Cc1cc2nc3c4cccc(O)c4n(CCN(C)C)c3nc2cc1C | 0.835% (active) |
| CCCCCCCCCCCCCCCCCC1=NCCN1CCOC1=C(Cl)C(=O)c2ccccc2C1=O | -50.1% (active) |
| COc1cc(-c2nc(-c3ccccc3)[nH]c2-c2ccnc(NCCCNS(=O)(=O)c3ccc(C(F)(F)F)cc3)n2)ccc1Cl | 14% (inactive) and 41.9% (inactive) |
| Cc1ccc(-c2cc(-c3nnc(SCC(=O)c4ccccc4)o3)c3ccccc3n2)cc1 | 115% (inactive) |
| C=C1C(=O)O[C@H]2[C@H]1CC/C(COC(=O)/C=C/C(=O)NCc1ccc(Cn3c(=O)sn(-c4ccccc4)c3=O)cc1)=C\CC[C@@]1(C)O[C@@H]21 | -43.4% (active) |
| CC(=O)COc1ccc(Cl)cc1Cl | 92.4% (inactive) |
| NC(N)=NC1CCCCC1 | 88.8% (inactive) |
| N#Cc1c(-c2ccccc2)cc(-c2ccccc2)n(CCCCCCC(=O)O)c1=O | 88.9% (inactive) |
